# From PubChem BioAssay (NCI)
# “And” between values parts separate entries of the source, which are not always exact repeats. Equal entries are not always repeated. This is part of a sample that, as a whole, favours compounds with a hit. Of some 83,000 tested, about 20% had one in any assay.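 Negative percent growth values reflect cell death: -40 means 40% of the cells present at the start died, and -100 means all died.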 Unmarked numbers belong to inactive results. The source made the active and inactive calls. Rule for the calls: active = growth percent below 10; inactive = the rest.
# System: MDA-MB-468 breast
# Assay: NCI-60 one-dose screen, 48 h (100 = growth as untreated, 0 = no growth, -100 = all killed)
# Details: 10 µM unless noted
row,SMILES,growth
1,Clc1ccc(-c2noc(/C=C\c3ccccc3)n2)cc1,97.7%
2,CC(C)OC1=C(Cl)C(=O)c2ccccc2C1=O,69.1%
3,O=c1cc(-c2ccccc2)[nH]c(=S)[nH]1,115%
4,C=CCNC(=S)NNc1ccc([N+](=O)[O-])cn1,98.7%
5,COc1cnc2c(c1)C(=O)c1c-2n(CCCNCCO)c(=O)c2ccncc12,-23.9% (active)
6,Cn1cc(-c2nnc(-c3ccccc3)s2)c2cc(Br)cnc21,59.4%
7,CCCCOC(=O)c1ccc(NC(=O)C(C)N2CCOCC2)cc1 (stereo not given),97%
8,C[C@@H]1CN(c2ccc3ncc(C#Cc4cncc(C(=O)Nc5ccc(CN6CCN(C)CC6)c(C(F)(F)F)c5)c4)n3n2)C[C@H](C)O1,-76.7% (active)
9,Clc1cc(Cl)cc(Nc2ccc3cc(OCCCN4CCOCC4)ccc3n2)c1,40.9%
10,O=C(Nc1ccc(-n2ccc3c(NC(=O)c4ccccc4)nccc32)cc1)c1ccc(N2CCOCC2)c(C(F)(F)F)c1,42.7%
11,CCOC(=O)/C(C#N)=C1/NNC(=Nc2cccnc2)S1,95.3%
12,Cc1[nH]c(C2CC(c3ccc(C(F)(F)F)c(F)c3)=NN2c2ccccc2)c(C)c1C(=O)NCC(F)(F)F (stereo not given),86.5%
13,COc1cc(NCC(C)(O)CN(CC(C)C)CC(C)C)c2nc(C)ccc2c1 (stereo not given),-11.4% (active)
14,O=C(C1CCCCC1)[C@@H]1[C@]2(C(=O)NC3CCCCC32)[C@@H]2CCCN2[C@@]12C(=O)NC1CCC(Cl)CC12 (stereo not given in full),-67% [100 µM] (active)
15,C=CC(=O)N1CCN(c2cccc(Oc3nccc(Nc4nnc(-c5ccc(Br)cc5)s4)n3)c2)CC1,84.4%
16,O=C1C=C(SCCO)C(=O)c2ccccc21,-42.6% (active)
17,Cc1ccc(S(=O)(=O)N2CCC(=O)c3ccccc32)cc1,25.7%
18,CNC(=O)c1cc(Oc2ccc(NC(=O)Nc3ccc(Cl)c(OC(C)C)c3)c(F)c2)ccn1,11.8%
19,COc1cc(NC2=C(Cl)C(=O)c3nc(C)ccc3C2=O)cc(OC)c1,-78.5% (active)
20,Cn1cc(-c2csc(-c3cn(C(=O)OC(C)(C)C)c4ccc(Br)cc34)n2)c2ccnc(Cl)c21,5.4% (active)

row,SMILES,growth
1,COc1ccc(C(=O)N2c3ccccc3Sc3ccccc32)c(C(F)(F)F)c1,29.7%
2,COc1cc(-c2ccc3ncnc(NC(C)c4ccccc4)c3c2)cnc1OC (stereo not given),-3.02% (active)
3,Cc1cc(N2CCCCC2)nc(N(CCNc2ccnc3cc(Cl)ccc23)Cc2ccccn2)n1,3.63% (active)
4,O=C(/C=C/c1ccc(C(F)(F)F)cc1)c1ccc(Nc2nc(NCCO)nc(N3CCOCC3)n2)cc1,20.4%
5,O=C(CI)OCC(COC(=O)CI)OC(=O)CI,51.6%
6,O=C(c1ccc(Cl)cc1Cl)N1c2ccccc2Sc2ccccc21,51.4%
7,Cc1c(Cl)cccc1NC(=O)c1sc2nc3c(cc2c1N)CCCCC3,22.4%
8,CCC(N)(C(=O)O)c1ccc(F)cc1 (stereo not given),105%
9,CN(C)CCCCNc1ccc(NCCCCN(C)C)c2c1C(=O)c1c(O)ccc(O)c1C2=O,96.8%
10,O=C(Nc1cccc(Cl)c1)c1cc2ccccc2cc1O,55.4% and 17.8%
11,CCn1c(SCC(=O)c2ccc(Br)cc2)nnc1-c1ccncc1,108%
12,CCOc1cc2c(cc1OCC)C(c1cc(C)c(O)c(C)c1)NCC2 (stereo not given),102%
13,Cc1ccc(-c2cc3nc(C(Cl)Cl)nc(-c4ccc(S(=O)(=O)N(C)C)cc4)n3n2)cc1,82%
14,O=C(CN1CCN(c2cc3c(cc2F)c(=O)c(C(=O)O)cn3C2CC2)CC1)Nc1nc(-c2ccccc2)cs1,37.4%
15,Nc1cc(C(F)(F)F)c(-c2cc(N3CCOCC3)nc(N3CCOCC3)n2)cn1,-51.6% (active)
16,C=C1CCC2C3(C)COC(C)(C)OC3CCC2(C)C1C/C=C1/C(=O)OCC1OC(C)=O (stereo not given),7.86% (active)
17,O=C(CSc1nc2sc3c(c2c(=O)n1-c1ccccc1)CCCCC3)N/N=C/c1ccc(F)cc1,-3.84% (active)
18,C=C1C(=O)O[C@H]2[C@H]1CC/C(COC(=O)/C=C/c1c[nH]c3ccccc13)=C\CC[C@@]1(C)O[C@@H]21,-78.1% (active)
19,OC(c1cc2cc(Cl)ccc2c2cc(C(F)(F)F)ccc12)C1CCCCN1 (stereo not given),-82.2% (active)
20,CC1(C)C(=O)/C(=C\c2cccnc2)C[C@]2(C)[C@H]3CC[C@@H]4[C@H]5[C@H](C(=O)/C=C/c6cccnc6)CC[C@]5(C(=O)O)CC[C@@]4(C)[C@]3(C)CC[C@@H]12,-46.4% [100 µM] (active)
